Screening data deposited in PubChem BioAssay by several laboratories.
HIF-2a inh: HIF-2a inhibition. 360,000 tested, 0.72% active. AID 624352. 786-0 RCC cells HIF-2a reporter, luciferase luminescence, overnight. inhibition, % at 18.8 µM;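 active = inhibition of the luminescence signal of 40% or more relative to plate controls, in a single-dose primary screen at 18.75 µM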
CF NFkB inh: cystic fibrosis NF-kB activation inhibition. KKLEB NF-kB-GFP reporter, PAF-induced, GFP fluorescence overnight. 360,000 tested, 0.86% active. inhibition, % at 5 µM;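 active = at least 50% inhibition at 5 µM, scaled per plate between neutral and stimulator controls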;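 note: PAF is a Pseudomonas aeruginosa culture filtrate used as stimulus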
TRPM1 prom inh: reduces MITF-dependent TRPM1 promoter luciferase signal; SK-MEL-5 TRPM1 promoter luciferase, 24 h; 330,000 tested, 0.83% active; AID 488899; inhibition, % at 12.5 µM;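 active = mean inhibition across replicates of 60% or more, whatever share of single replicates reaches that level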
KKLEB cytotox: CF airway cell cytotoxicity counter-screen | AID 602141 | 360,000 tested, 0.36% active | KKLEB CF airway cells viability, ATPlite luminescence, overnight; active compounds read low; cells stimulated with P. aeruginosa culture filtrate | activity change (cytotoxicity), % at 5 µM;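 active = corrected activity change at or below -50% at 5 µM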
B2AR ag: human beta-2 adrenergic receptor agonism by FAP. Am2.2-beta2AR cells, FAP receptor internalization, flow cytometry. P07550. AID 504454. 340,000 tested, 0.43% active. response, % (test concentration not listed);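 active = response above a set limit, near 3 SD of response in nonfluorescent compounds, cut at about 42% in these data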
Target sequence (P07550 whole entry, looked up): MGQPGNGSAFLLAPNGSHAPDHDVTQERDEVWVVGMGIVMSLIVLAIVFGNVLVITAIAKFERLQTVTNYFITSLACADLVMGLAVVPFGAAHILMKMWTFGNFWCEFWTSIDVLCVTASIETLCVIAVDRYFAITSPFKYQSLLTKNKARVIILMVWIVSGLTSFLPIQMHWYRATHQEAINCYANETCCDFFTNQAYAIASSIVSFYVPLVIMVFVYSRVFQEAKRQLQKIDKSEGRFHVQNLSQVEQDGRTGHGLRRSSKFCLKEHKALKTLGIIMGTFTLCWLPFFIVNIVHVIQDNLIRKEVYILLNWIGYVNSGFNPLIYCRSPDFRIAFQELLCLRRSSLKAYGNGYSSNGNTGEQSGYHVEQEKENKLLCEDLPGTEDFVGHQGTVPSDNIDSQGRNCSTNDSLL
Peg3 prom inh: reduces Peg3 promoter-driven luciferase expression in HeLa. 360,000 tested, 1.7% active. inhibition, % at 20 µM. HeLa PEG-Prom luciferase reporter, luminescence, overnight;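 active = inhibition of at least 50% at 20 µM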
Large screens that a line does not name were inactive; ! = repeats disagree. The list is not random: actives were taken first. Their share in the collection is about 2.8%.

CCn1c(O)c(C=Nc2ccc(N3CCOCC3)cc2)c(=O)n(CC)c1=S	CF NFkB inh 56.9
C[N+](C)(C)CC1CCCC(C[N+](C)(C)C)C1=O (configuration not stated)	Peg3 prom inh 83.3
Cc1c(C(=O)N2CCC3(CC2)OCCO3)sc2ncnc(N(C)c3ccccc3)c12	none
CCn1cc(C(=O)c2ccccc2)c2ccccc21	none
O=c1[nH]c(=S)[nH]c(O)c1N=Nc1ccc(S(=O)(=O)N2CCc3ccccc32)cc1	CF NFkB inh 56.2, TRPM1 prom inh 63.5
COC(/C(C)=C/C=C/C(C)=C/c1coc(C)n1)C(C)C1CC(O)C2(C)OC2C=CC(C)C2CC(CC(=O)O2)CC2OC2C(=O)O1 (configuration not stated)	TRPM1 prom inh 65.0
CC(=O)OC1C(O)C(C)OC(OC2C(OC(=O)C3CCC4C(C3)OC3(CC(OC(=O)/C=C/c5ccccc5)C(C)CO3)C43CO3)OC(C)C(O)C2OC(C)=O)C1O (configuration not stated)	HIF-2a inh 65.4, CF NFkB inh 90.3, TRPM1 prom inh 87.0, Peg3 prom inh 93.1
CCOc1ccc(-c2cc(C)[n+](CCO)c(-c3ccc(OCC)cc3)c2)cc1	TRPM1 prom inh 62.8
COC(=O)C1=C(c2ccc(OCc3ccccc3)c(F)c2)C[C@@H]2CC[C@H]1N2C	none (no result: TRPM1 prom inh, B2AR ag)
Cc1cccc(-n2c(O)c(C)c(=O)[nH]c2=S)c1	none
COC(=O)C1=C(c2ccc(OCc3ccccc3)cc2)C[C@@H]2CC[C@H]1N2C(=O)NCCN1CCOCC1	none
Clc1ccc(C[n+]2c(-c3ccccc3)cc(-c3ccccc3)cc2-c2ccccc2)cc1	TRPM1 prom inh 92.2, Peg3 prom inh 88.4
CCOc1cc(CNCCc2c[nH]c3ccccc23)cc(Cl)c1OCC	Peg3 prom inh 94.9
COC(=O)C1=COC(C)C2CN3CCc4c([nH]c5cc(OC)ccc45)C3CC12 (configuration not stated)	none (no result: TRPM1 prom inh, B2AR ag)
O=C(CCc1ccccc1)N1Cc2cc(-c3cccc(F)c3)ccc2-n2nncc2C1	none (no result: TRPM1 prom inh, B2AR ag)
CCC1C2CC3C4N(C)c5ccccc5C45CC(C2C5O)N3C1O (configuration not stated)	none (no result: TRPM1 prom inh, B2AR ag)
C[N+](C)(C)CC#CCOC(=O)Nc1cccc(Cl)c1	Peg3 prom inh 84.4
COc1cccc(CNCCc2c[nH]c3ccccc23)c1	none
CN(C)c1ccc(/C=C/c2cc[n+](C)c3ccccc23)cc1	TRPM1 prom inh 82.0
Cc1cccc(N=C2c3cc([N+](=O)[O-])ccc3-c3c2cc([N+](=O)[O-])cc3[N+](=O)[O-])c1	Peg3 prom inh 86.1
COC(=O)C1=C(c2ccc(OCc3ccccc3)cc2)C[C@@H]2CC[C@H]1N2C(=O)NC1CCN(Cc2ccccc2)CC1	Peg3 prom inh 86.5
COc1ccc(C(=O)OC2C[C@H]3CC[C@@H](C2)N3O)cc1OC (some centres not stated)	B2AR ag 62.1
C[C@@H]1CN([C@H](C)CO)C(=O)CCCn2nncc2CO[C@@H]1CN(C)C(=O)Oc1ccc2ccccc2c1	none (no result: TRPM1 prom inh, B2AR ag)
CC(C)C[C@@H]1COc2cc(N3CCN(C)CC3)ccc2S(=O)(=O)N1	none (no result: CF NFkB inh, TRPM1 prom inh, KKLEB cytotox, B2AR ag, Peg3 prom inh)
COc1cc2c(cc1OC)-c1c(OC)c(OC)cc3c1C(C2)N(C)CC3 (configuration not stated)	none
C[C@@H]1CN([C@@H](C)CO)C(=O)CCCn2nncc2CO[C@H]1CN(C)C(=O)Oc1ccc2ccccc2c1	none (no result: TRPM1 prom inh, B2AR ag)
O=C(O)C1(Br)CC12c1ccccc1-c1ccccc12 (configuration not stated)	none
COC(=O)c1nc(-c2ccc3c(n2)C(=O)C(N)=C(OC)C3=O)c(N)c(-c2ccc(OC)c(OC)c2O)c1C	CF NFkB inh 88.7, TRPM1 prom inh 100.0, Peg3 prom inh 53.1
CC12CCC3C(CC=C4CC(O)CCC43C)C1C/C(=C\c1ccccc1F)C2=O (configuration not stated)	Peg3 prom inh 50.5
CCn1nc(/C=C/c2ccccc2)nc2c(=O)n(C)c(=O)nc1-2	CF NFkB inh 76.4, TRPM1 prom inh 103.8, B2AR ag 68.5, Peg3 prom inh 94.1
